# Source: PubChem
# A selection: hits, their analogues and other compounds. The true share with any hit is near 18%.
# LDHA block: qHTS assay for inhibitors of human lactate dehydrogenase; L-lactate dehydrogenase A chain (Homo sapiens), P00338; purified LDHA, NADH/diaphorase-resazurin fluorescence; stronger effect = lower value; activity change, % (values are at about 110 or 230 µM); 480,000 tested, 0.15% active; in the data active = activity change below about -30%; inconclusive = mostly about -25% to -30%;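 note: plate controls were DMSO wells for no effect and wells without enzyme for full effect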
#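 Enzyme activity of human lactate dehydrogenase 5 (2 nM; 0.06 mM NADH, 0.2 mM pyruvate, 5 min, RT) is measured via a resazurin/diaphorase fluorescence readout of residual NADH.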
# VP16 counter: VP16 counterscreen qHTS for inhibitors of ROR gamma transcriptional activity. Drosophila S2 Gal4-VP16 UAS-luciferase, luminescence, 20 h. Potency, µM (top dose mostly 53.6 µM), inactives show at the top dose activity, negative = inhibition, usual class: inhibitors. 310,000 tested, 3.5% active. AID 2546, 2010;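 note: Gal4-VP16 expression switched on by copper sulfate through the metallothionein promoter; potency is the fitted concentration of half-maximal effect; nearly all actives have a fitted effect of over 50% in size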
# TDP1 cell noCPT: qHTS for Inhibitors of human tyrosyl-DNA phosphodiesterase 1 (TDP1): qHTS in cells in absence of CPT; AID 686978, 2013; DT40 Tdp1-/- hTDP1 cells, no CPT, ATP luminescence, 48 h; 420,000 tested, 15% active; Potency, µM (series often up to 46.2 µM), for the others: at the top dose activity change, negative = growth inhibition, actives largely listed as inhibitors; note: potency is the fitted concentration of half-maximal effect; nearly all actives have a fitted effect of over 55% in size
#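 Chicken DT40 Tdp1-/- cells stably complemented with human TDP1 were seeded at 400 cells/well with DMSO in place of 20 nM camptothecin. After compound pinning, cells grew at least 48 hr at 37 °C; viability read by CellTiter-Glo luminescence.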
# IL-1B inflam inh: qHTS for Inhibitors of Inflammasome Signaling: IL-1-beta AlphaLISA Primary Screen; THP-1 LPS/ATP IL-1B secretion, AlphaLISA, 16 h; stronger effect = lower value; activity change, % at 57.5 µM; 360,000 tested, 4.7% active; in the data active = activity change below about -50%; inconclusive = mostly about -30% to -49%
#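 Secreted IL-1B measured by AlphaLISA bead assay after 16 h compound exposure of THP-1 cells; compounds (final up to 57.5 uM) added 1 h before LPS (250 ng/mL) and ATP (1.25 mM) stimulation; lower signal means less secretion.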
# RORgamma inh: qHTS for inhibitors of ROR gamma transcriptional activity. Drosophila S2 Gal4-RORgamma UAS-luciferase reporter, 20 h. 310,000 tested, 5.4% active. AID 2551, 2010. Potency, µM (highest dose often 53.6 µM), for the others: at the top dose activity change, negative = inhibition, hits mostly inhibitors; note: potency is the fitted concentration of half-maximal effect; nearly all actives have a fitted effect of over 60% in size
# Target sequence (P51450 whole entry, looked up, the tested form may be a part): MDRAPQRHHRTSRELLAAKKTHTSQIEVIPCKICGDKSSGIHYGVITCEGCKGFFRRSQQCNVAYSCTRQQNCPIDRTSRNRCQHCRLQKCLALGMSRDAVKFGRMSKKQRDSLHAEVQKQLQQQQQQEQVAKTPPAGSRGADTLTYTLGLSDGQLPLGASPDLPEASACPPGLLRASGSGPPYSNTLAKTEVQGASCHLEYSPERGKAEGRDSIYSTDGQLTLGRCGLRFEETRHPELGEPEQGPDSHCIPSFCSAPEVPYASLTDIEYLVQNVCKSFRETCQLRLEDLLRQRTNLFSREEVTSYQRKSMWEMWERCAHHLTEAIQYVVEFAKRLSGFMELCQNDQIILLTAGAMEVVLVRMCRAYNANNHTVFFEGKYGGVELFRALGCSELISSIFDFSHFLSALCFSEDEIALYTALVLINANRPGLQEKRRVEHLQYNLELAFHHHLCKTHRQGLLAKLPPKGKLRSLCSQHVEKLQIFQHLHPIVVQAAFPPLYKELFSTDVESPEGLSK
#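 Drosophila Schneider cells stably carrying a metallothionein-driven Gal4 DBD–ROR gamma fusion and a UAS-Photinus luciferase reporter were exposed to compound for 1 hr, then induced with copper sulfate (700 uM final) for 20 hr at ambient temperature before luminescence reading.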
# TDP1 cell CPT: qHTS for Inhibitors of human tyrosyl-DNA phosphodiesterase 1 (TDP1): qHTS in cells in presence of CPT; chicken DT40 Tdp1-/-;hTDP1 cells + 20 nM CPT, ATP luminescence, 48 h; 420,000 tested, 12% active; AID 686979, 2013; Potency, µM (highest dose often 46.2 µM), for the others: at the top dose activity change, negative = growth inhibition, hits mostly inhibitors; note: potency is the fitted concentration of half-maximal effect; nearly all actives have a fitted effect of over 55% in size
#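 Chicken DT40 Tdp1-/- cells stably complemented with human TDP1 were seeded at 400 cells/well in medium containing 20 nM camptothecin, exposed to pin-transferred compounds, and grown at 37 °C for at least 48 hr. Viability was read as ATP luminescence.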
# * = called active by the depositor; ? = inconclusive; . = no result shown; [ ] = remark or other dose. Unless noted, calls come from the whole dose curve; as a rule, active = well fitted curve in the direction sought with a large enough effect; inconclusive = small, poorly fitted or top-dose-only effect, or another doubt; inactive = no such curve, though single readings can be large; an effect the other way counts as inactive or inconclusive. Unless noted, % is set by controls: 0 for no effect and ±100 for the full control effect.
SMILES,LDHA block,VP16 counter,TDP1 cell noCPT,IL-1B inflam inh,RORgamma inh,TDP1 cell CPT
COc1ccc(C2(C)NC(=O)N(Cc3nc(-c4cccs4)oc3C)C2=O)cc1OC (stereo not drawn),2.2,.,.,.,.,.
COC(=O)CCC(=O)Nc1sc2c(c1C#N)CCCC2,2.1,4.9%,4.61µM*,10.8,44.7%,4.61µM*
COc1ccccc1CCNC(=O)Cn1c(=O)oc2ccccc21,-2.7,-0.5%,?,3.7,-1.0%,20.6µM*
CCOc1ccc(CCNC(=O)C(O)c2ccccc2)cc1 (stereo not drawn),-0.4,-8.6%,-27.6%,15.2,?,4.0%
O=C(C1CC(=O)N(c2ccc3c(c2)OCCO3)C1)N1CCN(c2cccc(C(F)(F)F)c2)CC1 (stereo not drawn),-4.6,.,23.1µM*,-13.2,.,?
Cn1cc(/C=C(\NC(=O)c2ccco2)C(=O)N2CCOCC2)c2ccccc21,11.8,.,.,.,.,.
CC(C)CNc1nc(N)c([N+](=O)[O-])c(N2CCCCCC2)n1,2.3,?,16.4µM*,-13.0,-1.3%,?
CCCCCCC(=O)N1CCC(c2nc3c(nnn3Cc3ccccc3Cl)c(=O)[nH]2)CC1,4.9,15.8µM*,?,-15.6,7.08µM*,18.4µM*
O=C(O)CCSCc1c[nH]c2ccccc12,2.2,.,.,.,.,.
C/C(=N\Nc1nc(C)cc(-c2ccccc2)n1)c1ccc(F)cc1,-2.0,7.08µM*,7.31µM*,-14.7,3.16µM*,?
CCCCn1c(=O)c(-[n+]2ccccc2)c([O-])c2ccccc21,-4.3,-22.3%,-9.9%,17.7,11.2µM*,-12.5%
O=C(Cn1nc(C(=O)O)c2ccccc2c1=O)Nc1ccccc1Cc1ccccc1,2.1,.,.,.,.,.
CCc1noc(CN2CCN(c3cc(C)nc(C(C)C)n3)CC2)n1,1.1,.,.,.,.,.
NCCc1cnc(-c2cccc(C(F)(F)F)c2)[nH]1,.,4.6%,.,.,2.1%,.
C=C(C)C(=O)NNc1ccccc1,-0.3,?,7.31µM*,3.5,?,5.17µM*
CCOc1ccccc1C(=O)Nc1ccc2nc(N3CCN(c4ncccn4)CC3)cc(C)c2c1,-3.4,.,9.2µM*,?,.,18.4µM*
O=C(COc1ccccc1)NCC(=O)N/N=C/c1ccc(O)cc1O,7.5,-0.4%,16.4µM*,119.9,?,?
Cc1c(C)n(Cc2ccc(F)cc2)c2ccc(C(=O)N3CCN(c4ccc(Cl)cc4)CC3)cc12,0.7,.,?,.,.,18.4µM*
CC(C)(C(=O)NC1CCCCCC1)c1ccccc1,-0.3,.,.,.,.,.
CC(C)C(=O)Nc1cccc(-c2nc3ncccc3o2)c1,-9.8,-11.3%,20.4%,0.0,4.1%[1.91 µM],3.0%
Nc1c(C(=O)Nc2ccc(Br)cc2)sc2nc(-c3ccco3)ccc12,-14.3,?,14.6µM*,8.1,-17.3%,?
Cc1ccc(C)c(CSc2ccc3nnc(-c4ccccn4)n3n2)c1,-11.3,-14.5%,?,-70.2*,-11.9%,?
O=C1CC2(C(=O)Nc3c(Cl)cccc32)c2cnn(Cc3ccccc3Cl)c2N1 (stereo not drawn),3.2,.,.,.,.,.
O=C(Cn1c(=O)nc2n1C(=O)N(c1ccccc1)C2)NCc1ccccc1,-0.3,.,.,.,.,.
CC(=O)c1ccccc1NC(=O)CSc1ncnc2ccccc12,4.1,.,.,.,.,.
O=[N+]([O-])c1ccccc1/C=N/n1c(-c2ccccc2)n[nH]c1=S,-5.6,?,-24.8%,-1.9,?,15.5%
O=C(Cc1cccc(F)c1)N(Cc1ccco1)C1CC1,0.6,.,.,.,.,.
